# Assay results reported in PubChem BioAssay (EPA / NIEHS).
# Several values for one entry are separate records, joined by “and”; a condition that tells them apart may be missing. Equal values may be shown once. Inconclusive results are not listed. Activity calls are given as the source filed them. Rule for the calls, unless noted: active = hit-call score of the fitted dose curve at least 0.9, where 1 is the maximum; inconclusive = response in the unintended direction; inactive = score below 0.9.
# Key:
# DIO1 (gene 1733) = experiment: CCTE_GLTED_hDIO1: CCTE's human Deiodinase 1 (DIO1) Inhibition Assay, Great Lakes Toxicology and Ecology Division (GLTED) Lab (AID 2283987);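 note: isolated human DIO1 enzyme in a cell-free setup rather than cells; enzyme activity read as free iodide liberated from substrate via Sandell-Kolthoff colorimetry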
# Outline: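 Inhibition of human deiodinase 1 is scored as reduced iodide liberation after a 3 h enzyme–chemical incubation, detected colorimetrically by the Sandell-Kolthoff reaction against DMSO controls.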
# [1] = biological target: Ratio of Nucleoli Translocation and Cytoplasm, AR (gene 367) (UniProt P10275); experiment: UPITT_HCI_U2OS_AR_TIF2_Nucleoli_Cytoplasm_Ratio_Agonist: University of Pittsburgh U2OS Androgen Receptor-Transcriptional Intermediary Factor 2 (AR-TIF2) Agonism High Content Imaging Assay for Ratio of Nucleoli Translocation and Cytoplasm (AID 2284000);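 note: hits raise the red nucleolar to cytoplasm ratio above vehicle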
# Sequence of Ratio of Nucleoli Translocation and Cytoplasm, AR (gene 367) (P10275 whole entry, looked up): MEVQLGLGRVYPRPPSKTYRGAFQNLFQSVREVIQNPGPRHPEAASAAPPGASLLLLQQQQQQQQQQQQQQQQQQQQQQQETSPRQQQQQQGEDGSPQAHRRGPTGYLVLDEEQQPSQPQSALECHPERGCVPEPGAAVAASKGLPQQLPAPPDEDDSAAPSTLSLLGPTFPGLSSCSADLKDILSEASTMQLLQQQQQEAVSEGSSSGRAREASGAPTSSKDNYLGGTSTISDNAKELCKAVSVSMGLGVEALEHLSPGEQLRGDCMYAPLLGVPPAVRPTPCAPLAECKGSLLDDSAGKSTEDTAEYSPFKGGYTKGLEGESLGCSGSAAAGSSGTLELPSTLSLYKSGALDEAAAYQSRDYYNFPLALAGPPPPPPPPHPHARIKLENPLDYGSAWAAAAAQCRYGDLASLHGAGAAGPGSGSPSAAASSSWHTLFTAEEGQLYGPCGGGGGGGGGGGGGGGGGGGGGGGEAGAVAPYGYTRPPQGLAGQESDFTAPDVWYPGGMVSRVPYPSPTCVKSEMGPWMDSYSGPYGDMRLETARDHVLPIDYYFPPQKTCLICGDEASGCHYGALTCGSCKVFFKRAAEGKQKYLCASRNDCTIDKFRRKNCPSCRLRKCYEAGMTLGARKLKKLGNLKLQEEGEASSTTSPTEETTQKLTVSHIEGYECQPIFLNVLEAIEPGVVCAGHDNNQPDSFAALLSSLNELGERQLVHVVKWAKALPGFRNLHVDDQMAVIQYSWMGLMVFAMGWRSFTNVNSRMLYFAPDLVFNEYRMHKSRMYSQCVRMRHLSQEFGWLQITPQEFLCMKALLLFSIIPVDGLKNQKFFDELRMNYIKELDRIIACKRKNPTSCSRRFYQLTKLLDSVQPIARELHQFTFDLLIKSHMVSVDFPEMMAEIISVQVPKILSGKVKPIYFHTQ
# Outline: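 Primary screen at 20 uM final (0.2% DMSO), then triplicate confirmation and dose-response from 0.195 to 50 uM final (0.5% DMSO). Cells: U2OS with AR-RFP and TIF2-GFP. Endpoint is the nucleoli/cytoplasm red-fluorescence ratio, gain-of-signal vs DMSO.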
# [2] = biological target: Nucleoli Translocation, AR (gene 367) (UniProt P10275); experiment: UPITT_HCI_U2OS_AR_TIF2_Nucleoli_Antagonist: University of Pittsburgh U2OS Androgen Receptor-Transcriptional Intermediary Factor 2 (AR-TIF2) Antagonism High Content Imaging Assay for Nucleoli Translocation (AID 2283997)
# Sequence of Nucleoli Translocation, AR (gene 367) (P10275 whole entry, looked up): as above
# Outline: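 An antagonist-mode imaging screen: engineered U2OS (AR-RFP, TIF2-GFP) exposed to 20 uM compound, 0.2% DMSO. Activity reflects nucleolar red fluorescence change relative to DHT baseline.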
# [3] = biological target: Ratio of Nucleoli Translocation and Cytoplasm, AR (gene 367) (UniProt P10275); experiment: UPITT_HCI_U2OS_AR_TIF2_Nucleoli_Cytoplasm_Ratio_Antagonist: University of Pittsburgh U2OS Androgen Receptor-Transcriptional Intermediary Factor 2 (AR-TIF2) Antagonism High Content Imaging Assay for Ratio of Nucleoli Translocation and Cytoplasm (AID 2283999);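 note: antagonists lower the DHT-driven ratio of nucleolar to cytoplasmic red signal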
# Outline: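 Compounds were added to U2OS cells carrying red-fluorescent AR and green-fluorescent TIF2, first at 20 uM, with hits confirmed in triplicate and titrated from 0.195 to 50 uM. Nucleolar versus cytoplasmic AR-RFP fluorescence was then quantified by imaging, with analysis relative to DHT.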
# [4] = CEETOX_H295R_TESTO_noMTC: CeeTox H295R High-throughput Steroidogenesis Assay for Testosterone (TESTO), maximum tolerated concentration (MTC) filtered results only (AID 2283924; active = hit-call score of the fitted dose curve at least 0.9, where 1 is the maximum; inactive = score below 0.9); details: actives raise or lower the signal
# Outline: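 Medium testosterone, measured by HPLC-MS/MS after liquid-liquid extraction, was fitted in both directions relative to DMSO without MTC filtering. Adrenal H295R cells received 48 h chemical exposure (0.1% DMSO final) after 48 h forskolin (10 uM) prestimulation; viability by MTT.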
# THRB (gene 7068) [5] = biological target: THRB (gene 7068) (UniProt P10828); experiment: TOX21_TRB_BLA_Antagonist_Followup_ratio: Tox21 Thyroid Hormone Receptor beta Antagonism Beta-lactamase (BLA) Follow-Up Assay, Ratio (AID 2283958)
# Sequence of THRB (gene 7068) (P10828 whole entry, looked up, the tested form may be a part): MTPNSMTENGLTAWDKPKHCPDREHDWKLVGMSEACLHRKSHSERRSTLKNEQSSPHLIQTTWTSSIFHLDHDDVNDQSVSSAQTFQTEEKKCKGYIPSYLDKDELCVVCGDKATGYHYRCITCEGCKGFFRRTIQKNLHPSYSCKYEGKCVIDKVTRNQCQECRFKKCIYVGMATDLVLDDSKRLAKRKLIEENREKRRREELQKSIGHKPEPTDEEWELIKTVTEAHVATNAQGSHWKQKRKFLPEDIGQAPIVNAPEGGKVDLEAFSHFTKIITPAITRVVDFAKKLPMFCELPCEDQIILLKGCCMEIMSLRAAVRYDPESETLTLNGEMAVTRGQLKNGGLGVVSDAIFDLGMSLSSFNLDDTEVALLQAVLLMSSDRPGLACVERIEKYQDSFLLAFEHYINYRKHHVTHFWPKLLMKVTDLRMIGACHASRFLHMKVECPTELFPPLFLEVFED
# Outline: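 Cells were plated and allowed to attach for 5 h, then dosed with compounds in DMSO at 11 concentrations for 18 h at 37C. Beta-lactamase reporter activity was measured via CCF4-AM FRET as the 460:530 nm ratio.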
# [6] = TOX21_TRB_BLA_Antagonist_Followup_viability: Viability Assessment in the Tox21 Thyroid Hormone Receptor beta Antagonism Beta-lactamase (BLA) Follow-Up Assay (AID 2283961)
# Outline: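 TRβ-bla HEK293T (human TRβ LBD fused to GAL4 DBD), 3,000 cells/well, 2% charcoal-stripped FBS, phenol red-free medium; 18 h compound exposure, 37C; CellTiter-Glo 30 min RT; luminescence, loss-of-signal readout.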
# THRB (gene 7068) [7] = biological target: THRB (gene 7068) (UniProt P10828); experiment: TOX21_TRB_COA_Antagonist_Followup_ratio: Tox21 Thyroid Hormone Receptor beta Antagonism through Coactivator Recruitment Follow-Up Assay, Ratio (AID 2283967)
# Outline: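 Coactivator (SRC-2) recruitment to purified GST-TRβ ligand-binding domain is monitored by terbium-to-fluorescein energy transfer, emission ratio 520:495 nm. DMSO wells define 0% and T3 wells 100% activity.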
# [8] = biological target: Retinoic acid receptor RXR-alpha (Homo sapiens) (UniProt P19793); experiment: TOX21_TR_RXR_BLA_Antagonist_Followup_ratio: Tox21 Thyroid Hormone Receptor beta Retinoid X Receptor alpha (RXRa) Antagonism Beta-lactamase (BLA) Follow-Up Assay, Ratio (AID 2283972)
# Sequence of Retinoic acid receptor RXR-alpha (Homo sapiens) (P19793 whole entry, looked up): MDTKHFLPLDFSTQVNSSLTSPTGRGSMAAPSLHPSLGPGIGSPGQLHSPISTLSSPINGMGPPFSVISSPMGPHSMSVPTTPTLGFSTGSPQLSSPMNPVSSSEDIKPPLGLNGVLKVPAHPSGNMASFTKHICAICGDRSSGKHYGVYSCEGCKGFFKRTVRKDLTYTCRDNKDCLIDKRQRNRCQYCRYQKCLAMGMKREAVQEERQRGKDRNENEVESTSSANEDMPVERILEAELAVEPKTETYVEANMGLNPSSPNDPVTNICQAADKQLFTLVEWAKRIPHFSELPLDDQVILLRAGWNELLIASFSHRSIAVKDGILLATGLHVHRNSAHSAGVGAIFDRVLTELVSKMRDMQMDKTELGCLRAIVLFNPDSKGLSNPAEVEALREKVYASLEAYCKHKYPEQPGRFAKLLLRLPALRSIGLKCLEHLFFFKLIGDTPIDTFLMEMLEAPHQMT
# Outline: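 HEK293T RXRa-bla, 2% charcoal-stripped FBS medium, 16 h compound exposure at 37C, qHTS 11 conc x3. CCF4 FRET ratio ch2/ch1 (460:530), DMSO = baseline, loss-of-signal fit.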
# [9] = TOX21_TR_RXR_BLA_Antagonist_Followup_viability: Viability Assessment in the Tox21 Thyroid Hormone Receptor beta Retinoid X Receptor alpha (RXRa) Antagonism Beta-lactamase (BLA) Follow-Up Assay (AID 2283979)
# Outline: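 RXRa-UAS-bla HEK293T cells seeded 2,500/well in phenol red-free DMEM with 2% charcoal-stripped FBS, attached 5 h, then exposed to compounds at 11 concentrations in triplicate for 16 h at 37C/5% CO2. Viability read by CellTiter-Glo ATP luminescence; bidirectional fit versus DMSO.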
# [10] = CCTE_Simmons_MITO_basal_resp_rate: CCTE's HepG2 Seahorse XF Respirometric Screening Assay at Basal Respiratory State, Simmons Lab (AID 2284001; active = hit-call score of the fitted dose curve at least 0.9, where 1 is the maximum; inactive = score below 0.9); details: actives raise or lower the signal
# Outline: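 Readout is oxygen consumption rate after test compound injection, measured by Seahorse XF in HepG2 cells. Seven concentrations from 125 nM up to 100 uM final are tested, and activity in either direction is fitted against DMSO.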
# [11] = CCTE_Simmons_MITO_max_resp_rate: CCTE's HepG2 Seahorse XF Respirometric Screening Assay at Maximal Respiratory State [uncoupled], Simmons Lab (AID 2284002; active = hit-call score of the fitted dose curve at least 0.9, where 1 is the maximum; inactive = score below 0.9); details: actives raise or lower the signal
# Outline: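 Read-out is oxygen consumption rate at maximal respiration, taken after FCCP uncoupling of compound-treated HepG2 cells. Seven final concentrations from 125 nM to 100 uM were tested, each in three biological replicates.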
# [12] = CCTE_Simmons_MITO_inhib_resp_rate: CCTE's HepG2 Seahorse XF Respirometric Screening Assay at Inhibited Respiratory State [full ETC block], Simmons Lab (AID 2284006; active = hit-call score of the fitted dose curve at least 0.9, where 1 is the maximum; inactive = score below 0.9); details: actives raise or lower the signal
# Outline: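 Seahorse respirometry, HepG2, 72 min total, 6-min mix/measure cycles. Cpd 125 nM–100 uM final ×7, n=3 biological. Sequential FCCP, rotenone/antimycin A; inhibited-respiration OCR, bidirectional fit vs DMSO.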
# [13] = CCTE_Simmons_MITO_viability: CellTiter-Glo Viability Assessment for CCTE's HepG2 Seahorse XF Respirometric Screening Assay [post-hoc], Simmons Lab (AID 2284007);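 for AC50: cells exposed to chemical for 90 min before the ATP read; actives lower ATP signal relative to DMSO baseline meaning reduced viability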
# Outline: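 Cytotoxicity readout: ATP quantitation via luciferase in HepG2 cells treated 90 min with seven titrated concentrations (125 nM to 100 uM, final). Curves fitted relative to DMSO negative control, three biological replicates per concentration.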
smiles,measurement,setting,value
CC(C)(C)c1ccc(S)cc1,AC50,DIO1 (gene 1733),16.3 µM (active)
CC(C)(CO)CO,outcome,[1],inactive
CC(=O)N(C)C,outcome,[2],inactive
same,outcome,[1],inactive
OC[C@H]1O[C@@H](O[C@H]2[C@H](O)[C@@H](O)[C@H](O)O[C@@H]2CO)[C@H](O)[C@@H](O)[C@H]1O,outcome,[2],inactive
same,outcome,[3],inactive
CC(C)(C)c1cccc(O)c1,outcome,[2],inactive
same,outcome,[3],inactive
same,AC50,[1],50 µM (active)
CCOc1ccc(NC(C)=O)cc1,outcome,[2],inactive
same,outcome,[3],inactive
same,outcome,[1],inactive
CCO[Si](CC)(OCC)OCC,outcome,[2],inactive
same,outcome,[3],inactive
same,outcome,[1],inactive
COc1cc(OC)c2ccc(=O)oc2c1,outcome,[4],inactive
same,outcome,[2],inactive
same,outcome,[3],inactive
FC(F)(F)c1ccc(Cl)c(Cl)c1,outcome,[2],inactive
same,outcome,[3],inactive
same,outcome,[1],inactive
C#C[C@]1(O)CC[C@H]2[C@@H]3CCc4cc(O)ccc4[C@H]3CC[C@@]21C,AC50,THRB (gene 7068) [5],38.3 µM (active)
same,outcome,[6],inactive
same,outcome,THRB (gene 7068) [7],inactive
same,AC50,[8],38.3 µM (active)
same,outcome,[9],inactive
same,AC50,[10],33.4 µM (active)
same,outcome,[11],inactive
same,outcome,[12],inactive
same,outcome,[13],inactive
COC(=O)c1cccc(C(=O)OC)c1,outcome,[4],inactive
same,outcome,[2],inactive
same,outcome,[3],inactive
CCCCCCCCCCOC(=O)c1ccccc1C(=O)OCCCCCCCC,AC50,[4],43 µM (active)
same,outcome,[2],inactive
same,outcome,[1],inactive
C[C@]12CC[C@@H]3c4ccc(O)cc4CC[C@H]3[C@@H]1CC[C@@H]2O,AC50,[10],27.1 µM (active)
same,outcome,[11],inactive
same,outcome,[12],inactive
same,AC50,[13],27 µM (active)
CC(CCO)CC(C)(C)C (stereo not drawn),outcome,[2],inactive
same,outcome,[3],inactive
same,outcome,[1],inactive
CC/C(=C(\c1ccccc1)c1ccc(OCCN(C)C)cc1)c1ccccc1,AC50,DIO1 (gene 1733),56.9 µM (active) and 72.6 µM (active)
same,outcome,[10],inactive
same,outcome,[11],inactive
same,outcome,[12],inactive
same,AC50,[13],73.5 µM (active)
